From PubChem BioAssay (NCI)
The panel holds about 83,000 compounds, 20% with a hit somewhere; the sample as a whole holds those more often.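 In brief: 96-well plates, 48 h treatment, single concentration, percent growth endpoint.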 Values without a mark were called inactive. Calls of active or inactive are those of the source. How the source made its calls: active means growth percent below 10; inactive means the rest.

Key:
Test in all cases: NCI-60 one-dose screen, 48 h (100 = growth as untreated, 0 = no growth, -100 = all killed)
Conditions in all cases: 10 µM unless noted
[1] = tested on: HCT-15 colon
[2] = tested on: HT29 colon
[3] = tested on: SNB-75 CNS
[4] = tested on: SNB-19 CNS
[5] = tested on: U251 CNS
[6] = tested on: PC-3 prostate
[7] = tested on: SK-MEL-5 melanoma
[8] = tested on: UACC-62 melanoma
[9] = tested on: LOX IMVI melanoma
[10] = tested on: SK-MEL-28 melanoma

CCOC(=O)c1c(C)c2c(n1Cc1ccccc1)CSc1cc(C#N)c(=O)[nH]c1-2
growth [1]: 66.3% [100 µM] | growth [2]: 71% [100 µM] | growth [3]: 25.4% [100 µM] | growth [4]: 89.3% [100 µM] | growth [5]: 49.8% [100 µM] | growth [6]: 70% [100 µM] | growth [7]: 100% [100 µM] | growth [8]: 70.9% [100 µM] | growth [9]: 72.9% [100 µM] | growth [10]: 105% [100 µM]

Cc1cc(=O)oc2cc(Oc3nc(-c4ccccc4)cn4c(-c5ccccc5)cnc34)ccc12
growth [1]: 68.6% | growth [2]: 53.2% | growth [3]: -1.39% (active) | growth [4]: 64.4% | growth [5]: 67.3% | growth [6]: 39.2% | growth [7]: 38.3% | growth [8]: 81.4% | growth [9]: 56.4% | growth [10]: 67.6%

CCOC(=O)c1cc(C(=O)c2cc(OC)cc(OC)c2)n2ccccc12
growth [1]: 25.6% | growth [2]: 10.1% | growth [3]: 20.5% | growth [4]: 41.7% | growth [5]: 38.6% | growth [6]: 40.4% | growth [7]: 27.4% | growth [8]: 30.9% | growth [9]: 38.1% | growth [10]: 67.3%

Cc1ccc(Nc2oc(-c3ccccc3)nc2[P+](c2ccccc2)(c2ccccc2)c2ccccc2)cc1
growth [1]: -34.4% (active) | growth [2]: -28.1% (active) | growth [3]: -2.21% (active) | growth [4]: 0.303% (active) | growth [5]: -58% (active) | growth [6]: -21.1% (active) | growth [7]: -99.7% (active) | growth [8]: -35.4% (active) | growth [9]: -100% (active) | growth [10]: 1.52% (active)

COc1cc(/C=C/C(=O)c2ccc(-n3cc(CN4CCN(c5cc6c(cc5F)c(=O)c(C(=O)O)cn6C5CC5)CC4)nn3)cc2)cc(OC)c1OC
growth [1]: 90.6% | growth [2]: 99.2% | growth [3]: 85.7% | growth [4]: 76.7% | growth [5]: 68.4% | growth [6]: 84.7% | growth [7]: 79.7% | growth [8]: 72.8% | growth [9]: 55.7% | growth [10]: 92%

COc1cc2nc3cc([N+](=O)[O-])ccc3c(NCCCNCCO)c2cc1OC
growth [1]: 41.2% | growth [2]: 1.17% (active) | growth [3]: -74.2% (active) | growth [4]: -19% (active) | growth [5]: -45.5% (active) | growth [6]: -66.8% (active) | growth [7]: -93.9% (active) | growth [8]: -65.2% (active) | growth [9]: -63.7% (active) | growth [10]: -53.1% (active)

CN(C)CC1C(=O)O[C@H]2[C@H]1CC/C(COC(=O)NCc1ccc(Cn3c(=O)sn(CCCI)c3=O)cc1)=C\CC[C@@]1(C)O[C@@H]21 (stereo not given in full)
growth [1]: 5.27% (active) | growth [2]: -80.4% (active) | growth [3]: 71.8% | growth [4]: 89.9% | growth [5]: 84.7% | growth [6]: 66.5% | growth [7]: 64.2% | growth [8]: 15.9% | growth [9]: -75.8% (active) | growth [10]: -80.3% (active)

COc1cccc2cc(N(C)c3ncnc4ccccc34)ccc12
growth [1]: 11.1% | growth [2]: 2.77% (active) | growth [3]: 34.8% | growth [4]: 31.8% | growth [5]: 11% | growth [6]: 5.88% (active) | growth [7]: -32.4% (active) | growth [8]: 23.4% | growth [9]: 15.5% | growth [10]: 33.3%

C=C(CNCCO)[C@@H]1CC[C@]2(CO)CC[C@]3(C)[C@H](CC[C@@H]4[C@@]5(C)CCC(NCCO)C(C)(C)[C@@H]5CC[C@]43C)[C@@H]12 (stereo not given in full)
growth [1]: 71.6% | growth [2]: 12.7% | growth [3]: 66.8% | growth [4]: 83.6% | growth [5]: 31.4% | growth [6]: 75.2% | growth [7]: 65.2% | growth [8]: 94.6% | growth [9]: 33.3% | growth [10]: 80.7%

O=c1c2cccc3c(N4CCOCC4)ccc(c32)c2nc3ccccc3n12
growth [1]: 81% | growth [2]: 93.7% | growth [3]: 79.1% | growth [4]: 95.8% | growth [5]: 90.7% | growth [6]: 99.9% | growth [7]: 73.4% | growth [8]: 62.1% | growth [9]: 84.8% | growth [10]: 107%

N#Cc1c(-c2ccc(Cl)cc2)nc(NN=Cc2cccc(Cl)c2)nc1N1CCOCC1
growth [1]: 35.4% | growth [2]: 40.4% | growth [3]: 80.1% | growth [4]: 104% | growth [5]: 78.9% | growth [6]: 73.5% | growth [7]: 92.5% | growth [8]: 98.1% | growth [9]: 85.5% | growth [10]: 106%

CCOC(=O)/C(=C/c1ccc([N+](=O)[O-])cc1)C(=O)c1ccccc1
growth [1]: -15.2% (active) | growth [2]: -23.7% (active) | growth [3]: 47% | growth [4]: 51.5% | growth [5]: 26% | growth [6]: 5.94% (active) | growth [7]: 62.4% | growth [8]: 19.7% | growth [9]: -68.2% (active) | growth [10]: -29.4% (active)

CCc1ccc(Cc2cnc(NC(=O)c3cc(C)oc3C)s2)cc1
growth [1]: 24.3% | growth [2]: 10.8% | growth [3]: -4.36% (active) | growth [4]: 37.1% | growth [5]: 33.3% | growth [6]: 37.7% | growth [7]: 36.8% | growth [8]: 25.3% | growth [9]: 41.3% | growth [10]: 59.5%
